The source of these data is ChEMBL document CHEMBL1961873, “Compounds: GSK PKIS; Assays: Nanosyn kinase panel” (2012).

The target in assay [1] is Protein kinase C gamma type (Homo sapiens) (UniProt P05129). The conditions noted are these: at 1 µM.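 Further: each value is an averaged percent inhibition of the enzyme.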
In assay [2] the target is T1, Protein kinase C iota type (Homo sapiens) (UniProt P41743).
T1 sequence (whole entry): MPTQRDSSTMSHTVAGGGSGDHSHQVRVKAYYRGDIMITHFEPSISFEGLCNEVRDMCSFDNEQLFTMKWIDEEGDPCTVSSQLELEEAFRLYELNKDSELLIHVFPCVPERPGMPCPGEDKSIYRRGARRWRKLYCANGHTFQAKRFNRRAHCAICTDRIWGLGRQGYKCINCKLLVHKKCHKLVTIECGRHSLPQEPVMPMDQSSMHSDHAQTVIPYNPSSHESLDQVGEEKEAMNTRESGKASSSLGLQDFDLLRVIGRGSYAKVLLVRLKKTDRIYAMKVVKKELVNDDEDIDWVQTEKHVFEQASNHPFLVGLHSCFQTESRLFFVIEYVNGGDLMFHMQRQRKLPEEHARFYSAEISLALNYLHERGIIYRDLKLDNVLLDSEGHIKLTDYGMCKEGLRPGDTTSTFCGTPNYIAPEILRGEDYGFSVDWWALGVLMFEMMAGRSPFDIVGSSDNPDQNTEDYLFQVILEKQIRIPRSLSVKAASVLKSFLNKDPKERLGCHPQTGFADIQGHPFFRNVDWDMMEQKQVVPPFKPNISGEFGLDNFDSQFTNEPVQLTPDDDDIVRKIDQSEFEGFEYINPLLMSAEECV
The conditions noted are these: at 0.1 µM.

In assay [3] the target is T1, Protein kinase C iota type (Homo sapiens). The conditions noted are these: at 1 µM.
The target in assay [4] is Protein kinase C theta type (Homo sapiens) (UniProt Q04759). The conditions noted are these: at 0.1 µM.
Assay [5] shares this target. The conditions noted are these: at 1 µM.
The target in assay [6] is Protein kinase C beta type (Homo sapiens) (UniProt P05771). The conditions noted are these: at 0.1 µM.
Assay [7] has the same target. The conditions noted are these: at 1 µM.
In assay [8] the target is T2, Serine/threonine-protein kinase D1 (Homo sapiens) (UniProt Q15139).
T2 sequence (whole entry): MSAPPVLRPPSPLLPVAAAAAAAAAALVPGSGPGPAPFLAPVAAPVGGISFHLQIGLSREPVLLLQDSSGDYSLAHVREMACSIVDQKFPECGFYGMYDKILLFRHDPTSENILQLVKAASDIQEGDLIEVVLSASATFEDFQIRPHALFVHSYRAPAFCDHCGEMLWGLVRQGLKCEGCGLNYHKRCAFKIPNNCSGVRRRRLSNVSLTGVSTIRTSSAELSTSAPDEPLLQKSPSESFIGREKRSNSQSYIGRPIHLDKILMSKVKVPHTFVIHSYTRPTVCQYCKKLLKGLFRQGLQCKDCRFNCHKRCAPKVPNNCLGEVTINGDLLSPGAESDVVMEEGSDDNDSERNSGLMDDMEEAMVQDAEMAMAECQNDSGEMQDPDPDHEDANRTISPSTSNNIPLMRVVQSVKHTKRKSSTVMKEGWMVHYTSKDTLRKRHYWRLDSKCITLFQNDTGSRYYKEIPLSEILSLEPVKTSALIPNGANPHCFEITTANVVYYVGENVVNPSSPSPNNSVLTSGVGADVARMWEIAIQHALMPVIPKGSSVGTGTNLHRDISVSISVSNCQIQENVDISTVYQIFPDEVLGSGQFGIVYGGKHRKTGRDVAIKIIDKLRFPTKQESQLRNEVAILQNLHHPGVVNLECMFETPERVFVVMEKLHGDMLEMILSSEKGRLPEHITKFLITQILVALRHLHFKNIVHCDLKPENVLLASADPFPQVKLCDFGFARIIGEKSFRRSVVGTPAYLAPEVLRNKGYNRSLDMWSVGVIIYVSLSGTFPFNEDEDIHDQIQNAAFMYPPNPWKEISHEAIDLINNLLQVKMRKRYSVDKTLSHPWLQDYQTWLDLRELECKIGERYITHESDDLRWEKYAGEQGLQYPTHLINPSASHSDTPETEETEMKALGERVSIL
The conditions noted are these: at 0.1 µM.

Assay [9] addresses T2, Serine/threonine-protein kinase D1 (Homo sapiens). The conditions noted are these: at 1 µM.
For assay [10], the target named is T3, Serine/threonine-protein kinase D2 (Homo sapiens) (UniProt Q9BZL6).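 Further: reported percent inhibition values are means, part of the GSK PKIS kinase panel screen.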
T3 sequence (whole entry): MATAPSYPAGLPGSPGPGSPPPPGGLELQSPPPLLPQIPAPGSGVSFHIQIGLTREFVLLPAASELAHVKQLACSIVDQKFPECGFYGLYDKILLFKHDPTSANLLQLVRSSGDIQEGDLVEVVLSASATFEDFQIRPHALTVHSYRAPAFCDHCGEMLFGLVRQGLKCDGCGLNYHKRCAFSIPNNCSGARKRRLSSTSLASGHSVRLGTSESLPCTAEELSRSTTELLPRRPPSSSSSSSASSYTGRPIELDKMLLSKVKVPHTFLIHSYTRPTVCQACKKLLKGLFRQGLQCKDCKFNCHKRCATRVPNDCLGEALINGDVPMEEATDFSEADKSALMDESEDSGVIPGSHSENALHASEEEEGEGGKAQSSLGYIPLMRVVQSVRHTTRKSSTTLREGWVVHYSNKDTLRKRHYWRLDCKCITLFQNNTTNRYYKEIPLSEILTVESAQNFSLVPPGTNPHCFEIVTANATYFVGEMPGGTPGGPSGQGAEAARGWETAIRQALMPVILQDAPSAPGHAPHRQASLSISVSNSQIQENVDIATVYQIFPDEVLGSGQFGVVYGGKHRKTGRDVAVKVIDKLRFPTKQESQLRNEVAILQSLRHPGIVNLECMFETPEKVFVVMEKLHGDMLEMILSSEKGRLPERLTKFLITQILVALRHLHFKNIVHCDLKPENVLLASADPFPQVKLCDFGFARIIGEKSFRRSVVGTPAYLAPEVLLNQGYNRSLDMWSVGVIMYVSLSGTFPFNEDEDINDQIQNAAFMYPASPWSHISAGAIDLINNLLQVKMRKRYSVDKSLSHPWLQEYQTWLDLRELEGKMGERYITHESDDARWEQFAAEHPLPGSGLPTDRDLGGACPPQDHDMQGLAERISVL
The conditions noted are these: at 0.1 µM.

The inhibition is the change of the read-out against control, counted positive when it falls.

Several values for one entry are separate records, joined by “and”; a condition that tells them apart may be missing. Equal values may be shown once.

Chain of Protein kinase C beta type (Homo sapiens) (P05771 2-671 limits assumed): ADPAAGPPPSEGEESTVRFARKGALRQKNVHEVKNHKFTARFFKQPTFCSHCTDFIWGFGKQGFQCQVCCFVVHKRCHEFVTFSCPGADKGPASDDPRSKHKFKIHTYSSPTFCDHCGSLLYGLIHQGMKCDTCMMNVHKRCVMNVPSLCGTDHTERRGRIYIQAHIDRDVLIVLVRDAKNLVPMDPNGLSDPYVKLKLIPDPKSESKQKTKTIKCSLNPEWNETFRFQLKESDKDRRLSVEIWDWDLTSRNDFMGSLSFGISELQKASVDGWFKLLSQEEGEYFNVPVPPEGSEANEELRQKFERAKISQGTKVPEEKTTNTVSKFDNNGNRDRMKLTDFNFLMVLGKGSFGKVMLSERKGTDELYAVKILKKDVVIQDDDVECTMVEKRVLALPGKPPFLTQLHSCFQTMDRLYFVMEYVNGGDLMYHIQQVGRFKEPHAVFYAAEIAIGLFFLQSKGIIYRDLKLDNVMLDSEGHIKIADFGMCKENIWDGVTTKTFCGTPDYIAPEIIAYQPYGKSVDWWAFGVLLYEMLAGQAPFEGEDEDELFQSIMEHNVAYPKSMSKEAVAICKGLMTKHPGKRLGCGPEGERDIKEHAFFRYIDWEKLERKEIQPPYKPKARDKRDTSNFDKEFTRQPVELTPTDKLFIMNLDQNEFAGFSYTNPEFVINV
Chain of Protein kinase C theta type (Homo sapiens) (Q04759 whole entry, looked up): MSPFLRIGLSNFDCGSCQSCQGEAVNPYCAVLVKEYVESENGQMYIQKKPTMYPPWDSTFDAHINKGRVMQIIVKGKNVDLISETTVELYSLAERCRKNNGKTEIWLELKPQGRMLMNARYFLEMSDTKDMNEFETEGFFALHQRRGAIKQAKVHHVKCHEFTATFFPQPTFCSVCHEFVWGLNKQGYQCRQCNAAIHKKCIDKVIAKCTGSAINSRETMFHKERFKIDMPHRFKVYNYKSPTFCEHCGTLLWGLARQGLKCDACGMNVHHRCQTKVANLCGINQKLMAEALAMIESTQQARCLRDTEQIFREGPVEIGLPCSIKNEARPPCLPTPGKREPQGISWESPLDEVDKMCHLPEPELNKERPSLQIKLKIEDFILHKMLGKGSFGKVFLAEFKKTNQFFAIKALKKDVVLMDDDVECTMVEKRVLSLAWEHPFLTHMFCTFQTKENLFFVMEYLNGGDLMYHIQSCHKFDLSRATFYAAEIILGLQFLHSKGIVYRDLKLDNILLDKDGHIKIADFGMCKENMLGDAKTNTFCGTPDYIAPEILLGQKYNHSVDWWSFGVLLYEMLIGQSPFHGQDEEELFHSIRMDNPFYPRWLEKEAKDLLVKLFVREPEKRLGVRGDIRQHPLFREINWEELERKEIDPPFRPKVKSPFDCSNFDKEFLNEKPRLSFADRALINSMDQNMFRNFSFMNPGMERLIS

As for `COc1ccc(Nc2ncc(-c3ccccc3)o2)cc1OC`, the inhibition in assay [1] is 1.49%; in [2], -0.08%; in [3] it was 0.61%; in assay [4] it was -0.85%; in assay [5], -0.93%; in [6], -0.24%. Moreover, the inhibition amounted to 1.4% in [7], 0.41% in [8], 2.5% in assay [9] and 0.6% in assay [10].
With `N#Cc1ccc2c(-c3ccnc(NC4CC4)n3)c(-c3ccc(F)cc3)nn2c1`, the inhibition was found to be 1.83% in [1]; 0.18% in assay [2]; 0.6% in [3]; 1.35% in assay [4]; 1.42% in [5]; 1.33% in assay [6]. In addition, the inhibition turned out to be 4.8% in assay [7], 5.97% in [8], 40% in assay [9] and 5.96% in assay [10].
`c1cnn2ncc(-c3ccnc(NCCCN4CCOCC4)n3)c2c1`: the inhibition in assay [1] was 4.8%; in [2], 0.92%; in assay [3], 4.4%; in assay [4], 2.07%; in assay [5], 2.41%; in assay [6], 1.96%. Moreover, the inhibition in assay [7] was 3.47%; in [8], 2.81%; in assay [9], 5.95%; in assay [10] it was 3.62%.
In the case of `CN1CCC(C(=O)Nc2n[nH]c3nc(-c4ccc(O)cc4)c(Br)cc23)CC1`, the inhibition in [1] is 7.76% and 8.57%; in assay [2], 3.63% and -0.08%; in assay [3], 8.06% and 5.91%; in [4], 2.17% and 0.5%; in assay [5], 7.83% and 2.97%; in [6] it was 6.51% and 5.4%. In addition, the inhibition in [7] was 30.5% and 31.2%; in [8], 1.71% and 3.32%; in assay [9], 5.76% and 5.75%; in [10] it was 1.9% and 3.95%.
For `O=C(O[C@H]1CN[C@H](C#Cc2cc3ncnc(Nc4ccc(OCc5cccc(F)c5)c(Cl)c4)c3s2)C1)N1CCOCC1`, the inhibition was determined as 5.45% in assay [1]; 1.77% in assay [2]; 0.9% in assay [3]; 3.84% in assay [4]; 5.14% in [5]; 2.11% in [6]. The inhibition in assay [7] was 1.21%; in assay [8], 4.61%; in assay [9], 6.86%; in assay [10], 6.18%.
For `CN(c1ccc(NC(=O)NCCN2CCOCC2)cc1)c1ccnc(Nc2ccc(CS(C)(=O)=O)cc2)n1`, the inhibition turned out to be 4.99% in assay [1]; 2.77% in [2]; 2.1% in assay [3]; 2.63% in assay [4]; 3.43% in assay [5]; 0.67% in [6]. Also, the inhibition was -0.33% in assay [7], 2.05% in assay [8], 1.78% in assay [9] and 2% in [10].
Turning to `COC(=O)Nc1nc2cc(Oc3ccc(NC(=O)Nc4ccccc4)cc3)ccc2[nH]1`, the inhibition was 4.89% in [1]; -0.48% in assay [2]; -0.69% in assay [3]; 1.38% in [4]; 2.87% in assay [5]; 0.28% in assay [6]. The inhibition is 0.72% in assay [7], 2.86% in [8], 3.15% in assay [9] and 2.3% in assay [10].
As to `COc1cc(Nc2ncc(-c3ccccc3)o2)cc(OC)c1`, the inhibition in [1] came to 2.55%; in assay [2] it was 2.88%; in assay [3], 3.11%; in [4], 2.43%; in [5] it was 3.38%; in [6], 0.78%. Also, the inhibition was found to be 2.17% in assay [7], 4.12% in [8], 5.16% in assay [9] and 3.39% in assay [10].
For `COc1ccc(-c2nn3ncccc3c2-c2ccnc(Nc3ccc(F)c(F)c3)n2)cc1`, the inhibition was found to be 6.44% in [1]; 1.96% in assay [2]; 0.63% in [3]; 2.86% in [4]; 7.77% in [5]; 1.81% in [6]. In addition, the inhibition worked out at 3.24% in [7], 4.47% in assay [8], 5.19% in assay [9] and 3.52% in assay [10].
Take `CCOc1ccc2c(-c3ccnc(Nc4cc(OC)cc(C(F)(F)F)c4)n3)cnn2n1`: the inhibition was 1.98% in assay [1]; 1.79% in assay [2]; -0.03% in assay [3]; 0.28% in assay [4]; -0.68% in assay [5]; 1.09% in [6]. Further, the inhibition in [7] worked out at 3.36%; in assay [8] it was 0.73%; in assay [9], 0.65%; in assay [10], 0.66%.
As for `Cc1c2ccc(N(C)c3ccnc(Nc4cccc(S(N)(=O)=O)c4)n3)cc2nn1C`, the inhibition worked out at 6.91% in assay [1]; 1.66% in [2]; 2.75% in assay [3]; 1.34% in assay [4]; 2.51% in assay [5]; 1.36% in assay [6]. Moreover, the inhibition in [7] was 2.7%; in [8], -0.64%; in assay [9], 2.68%; in assay [10], 1.1%.
As for `CN1CCC(n2cnc(-c3ccc(F)cc3)c2-c2ccnc(NCCO)n2)CC1`, the inhibition in assay [1] was 5.6%; in assay [2], 1.02%; in assay [3], 1.08%; in [4] it was 3.59%; in assay [5], 5.13%; in [6] it was 1.17%. Further, the inhibition in assay [7] is 7.68%; in [8], 5.8%; in [9], 14.6%; in [10], 4.75%.
